# Assay results published in PubChem BioAssay (NCI).
# The panel holds about 83,000 compounds, 20% with a hit somewhere; the sample as a whole holds those more often.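 Single-concentration screen, 48 h exposure, 96-well plates. Endpoint: percent growth. Below 10 = active.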 Values without a mark were called inactive. The source made the active and inactive calls.
# Experiments:
# Experiment in all cases: NCI-60 one-dose screen, 48 h (100 = growth as untreated, 0 = no growth, -100 = all killed)
# Settings in all cases: 10 µM unless noted
# T-47D breast = system: T-47D breast
# BT-549 breast = system: BT-549 breast
# MDA-MB-435 melanoma = system: MDA-MB-435 melanoma
# SW-620 colon = system: SW-620 colon
# MCF7 breast = system: MCF7 breast
# HCT-116 colon = system: HCT-116 colon
# HCC-2998 colon = system: HCC-2998 colon
# KM12 colon = system: KM12 colon
Structure (SMILES),growth (T-47D breast),growth (BT-549 breast),growth (MDA-MB-435 melanoma),growth (SW-620 colon),growth (MCF7 breast),growth (HCT-116 colon),growth (HCC-2998 colon),growth (KM12 colon)
O=C(O)c1cccc2cccc(-c3c4ccc(=O)c(O)c-4oc4c(O)c(O)ccc34)c12,98.9%,93.8%,100%,97.3%,101%,91.2%,96.2%,96%
CC(O)C(O)C(O)C(O)C(O)C(=O)NNc1ccccc1 (stereo not given),76.4%,105%,86.4%,75.6%,88.1%,87.6%,95.1%,85.7%
CCCCCCCCCCCCSC(=N)N,-35.5% (active),63.6%,-73.2% (active),-61.5% (active),-30.8% (active),-64.2% (active),-80.5% (active),-21.1% (active)
Cc1onc(-c2ccccc2)c1C(=O)N/N=C/c1cc(Cl)cc(Cl)c1O,42%,33.8%,45.2%,35.3%,18.8%,21%,17.1%,30.6%
Cc1ccc2cccc(OC(=O)Nc3cccc(C(F)(F)F)c3)c2n1,47.1%,108%,91.3%,58%,72.2%,38%,87.6%,44.5%
O=C(Nc1cccc(C(F)(F)F)c1)Oc1ccc(Cl)c2cccnc12,22%,37.5%,28%,12.8%,61.1%,0.974% (active),92.7%,25.4%
CCCCCCC1N=C(N)N=C(N)N1c1cccc(Cl)c1 (stereo not given),51.8%,25.2%,24.1%,27%,22.4%,16.6%,10.3%,18.6%
CN(C)c1ccc2cc3c(cc2c1)Oc1ccccc1N3.[Cl][Zn][Cl],-18.9% (active),105%,6.73% (active),11.8%,3.32% (active),8.67% (active),103%,79.6%
Nc1cc(-c2ccccc2)ccc1O,88.3%,79.3%,111%,121%,102%,98.1%,83.8%,102%
CC1(O)CCCCCC1,97%,96.1%,103%,100%,96.8%,99.4%,98.8%,106%
COc1ccc(/C=C2/C(=O)ON=C2C)cc1,93%,107%,109%,103%,106%,112%,103%,113%
NC(CS/C(Cl)=C/Cl)C(=O)O (stereo not given),-7.75% (active),51%,58.6%,104%,45.1%,84.4%,102%,98.1%
c1csc(-c2[nH]nc3c2CCc2ccccc2-3)c1,-61.7% (active),98.5%,104%,106%,5.26% (active),99.1%,43.6%,23.5%
Nc1ccc(-c2ccc(N)c(S(=O)(=O)O)c2)cc1S(=O)(=O)O,106%,113%,115%,107%,104%,107%,113%,103%
CCCN(CCC)C(=O)c1ccc(C)cc1,78.5%,102%,104%,94.9%,92.1%,98.3%,87.4%,102%
O=C1c2ccccc2C(=O)c2c(O)c(Cl)cc(O)c21,28.1%,98.7%,102%,72.6%,49.9%,6.19% (active),102%,83.7%
CCOc1ccc(C(C[N+](=O)[O-])Sc2ccccc2N)cc1 (stereo not given),42.8%,-74.9% (active),3.44% (active),-40.4% (active),0.363% (active),-55.6% (active),-82.3% (active),-51.3% (active)
Cc1ccccc1NC(=O)Cc1csc2[n+]1C(=O)/C(=C/c1ccc([N+](=O)[O-])cc1)S2,84.2%,88.9%,97.5%,107%,92.7%,84.4%,82.2%,98.4%
O=C(CCl)N1c2ccccc2Sc2c1ccc1ccccc21,84.3%,36.9%,80.2%,11.1%,66.8%,16.4%,98.5%,87.2%
Cc1cc(C(N)=O)cc(C)c1C(=O)OCCCl,95.8%,111%,98%,103%,101%,97%,95.8%,93.6%
S=C1SCN(Cc2cccs2)CN1Cc1cccs1,56.5%,98.5%,93.3%,82.4%,43.9%,99.4%,116%,91.2%
CN(C)c1ccc(/C=C/c2cc[n+](C)c(/C=C/c3ccc(N(C)C)cc3)c2)cc1,-2.17% (active),18.9%,-48.7% (active),9.01% (active),-6.46% (active),9.38% (active),12.4%,-55.6% (active)
CCc1cccc(CC)c1N1C(=O)C=CC1=O,102%,116%,111%,108%,110%,88.5%,117%,110%
O=[N+]([O-])CC(O)c1ccccc1 (stereo not given),100%,112%,91.1%,105%,81.1%,78.6%,98.9%,97.4%
CCN(CC)CCNC(Cc1ccccc1)c1ccc(OCc2ccccc2)cc1 (stereo not given),68.5%,76.8%,26.7%,77.2%,78.2%,49.9%,45.4%,80.7%
